Screening data from PubChem.
The entries come from a sample that favours hits as a whole.
VCAM1 TNFa pot – TNF alpha stimulated VCAM1 expression potentiation | HUVEC TNFa-stimulated VCAM-1 immunofluorescence, high-content imaging; scaled per plate to unstimulated/TNFa-only wells | activation, % at 2 µM | 0.19% of 93,000 active | AID 808;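 active = activation above the screen mean plus 3 SD, with well images confirming the hit on visual review, cut at about 28% in these data, passing the limit was not always enough; inconclusive = activation above that limit but images do not confirm it; inactive = activation not above that limit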;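 note: signal is the number of cytoplasmic VCAM-1 stained grains per positive cell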
VCAM1 pot confirm – enhancers of VCAM1 induction in HUVEC – imaging, triplicate retest, confirmation; shares compounds with VCAM1 TNFa pot; HUVEC TNFa-stimulated VCAM-1 immunofluorescence imaging; activation, % at 2 µM; 230 tested, under 10 active; AID 1034;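 active = activation above 30% in triplicate retests at 2 µM, then confirmed by visual review of the well images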
Each line names hits and unclear results; the compound was inactive in the other large screens (follow-up assays come after a bar, where shown).

COc1ccc(NC(=O)c2ccc(CN3CCN(c4ccccc4)CC3)cc2)cc1OC	VCAM1 TNFa pot inconclusive | VCAM1 pot confirm inactive
COc1ccc(S(=O)(=O)Nc2nc3n(n2)C(c2ccc(Cl)cc2)CC(=O)N3)cc1 (stereo not given)	none
O=C(NC(Cc1ccccc1)C(=O)O)c1ccc(S(=O)(=O)N2CCCCC2)cc1 (stereo not given)	none
N#CC(/C(=N/S(=O)(=O)c1cccs1)c1ccccc1)c1nc2ccccc2[nH]1 (stereo not given)	none
CCCCCOC(=O)C1[C@H]2C(=O)N(CCCOC)C[C@]23C=C[C@H]1O3 (stereo not given in full)	none
CCC(C(=O)N1CCN(c2cccc(Cl)c2)CC1)c1ccccc1 (stereo not given)	none
Cn1c(Sc2ccc(C(F)(F)F)cc2[N+](=O)[O-])nnc1-c1ccccc1	none
CCn1c(CNC(=O)C(C)(C)C)nc2ccccc21	none
COc1ccc(S(=O)(=O)NCC2CCC(C(=O)N3CCC4(CC3)OCCO4)CC2)cc1 (stereo not given)	VCAM1 TNFa pot inconclusive | VCAM1 pot confirm inactive
COc1cc(NC(=O)NCCN2CCN(c3ccc(Cl)cc3)CC2)ccc1C	none
O=C1C2C3C=CC(C3)C2C(=O)N1CCN1CCN(S(=O)(=O)c2ccc3ccccc3c2)CC1 (stereo not given)	none
C=CCNc1sc(C(=O)c2ccccc2)c(N)c1C#N	none
O=C(NNC(=O)c1sccc1-n1cccc1)c1cccc(Cl)c1	none
C=CCNc1sc(C(=O)C2CC2)c(N)c1C#N	VCAM1 TNFa pot 30 | VCAM1 pot confirm inactive
COc1ccc(-c2nc(C#N)c(NCCCN(C)C)o2)cc1OC	none
CCC(C)[C@@H](NC(=O)OC(C)(C)C)c1nnc(S(=O)(=O)Cc2cccc(C)c2)o1 (stereo not given in full)	none
O=C(COc1ccc(Br)cc1)N1CCN(c2ccccc2)CC1	none
O=C(NCc1ccco1)c1ccc(S(=O)(=O)c2cccc(S(=O)(=O)N3CCOCC3)c2)cc1	VCAM1 TNFa pot inconclusive | VCAM1 pot confirm inactive
N#CC1=C(N)OC2=C(C(=O)CCC2)C1C1C=CCCC1 (stereo not given)	none
O=C(CNC(=O)c1cccs1)NC1=NCCS1	none
O=C(Nc1ccc(-c2cc3ccccc3oc2=O)c(Cl)c1)c1cccnc1	none
C/C(=N\Nc1nc2c(s1)CCCC2)c1ccccc1	none
CCOC(=O)c1cc2cc3ccccc3cc2[nH]1	none
COc1ccc(CNC(=O)c2ccc(CN3CCOCC3)cc2)cc1	none
CCOc1cc2[nH]c(=S)n(CCCC(=O)NCc3ccco3)c(=O)c2cc1OCC	none
Cc1cc(C(=O)CSc2nnc(Cc3ccccc3)o2)c(C)n1Cc1ccc2c(c1)OCO2	VCAM1 TNFa pot 54 | VCAM1 pot confirm inactive
COc1ccc(OCC(=O)Sc2ccc(C)cc2)cc1	none
CCOc1ccc(-c2nc(C#N)c(NC3CC3)o2)cc1	none
CCCSc1nnc(-c2cnn(-c3ccccc3)c2-n2cccc2)n1C	VCAM1 TNFa pot 36 | VCAM1 pot confirm inactive
COc1ccc(C(=O)Nn2c(C)nnc2-n2nc(C)cc2C)cc1OC	VCAM1 TNFa pot 43 | VCAM1 pot confirm inactive
CCCCCn1nc(C)c2c(C)cc(=O)[nH]c21	none
CCCNS(=O)(=O)c1ccc(NC(=O)c2ccccn2)cc1	none
CCN(CC)S(=O)(=O)c1cc([N+](=O)[O-])ccc1NNC(=O)Nc1ccc(Cl)c(Cl)c1	none
Cn1c(=O)cc(OCC(=O)NC2CCCCC2)c2ccccc21	none
CCCCCCCC1CC(CSc2ncn[nH]2)OC1=O (stereo not given)	VCAM1 TNFa pot 89 | VCAM1 pot confirm inactive
Cc1cccc(NC(=O)c2sc3nc(-c4ccccc4)cn3c2C)n1	VCAM1 TNFa pot 42 | VCAM1 pot confirm inactive
CN(Cc1ccccc1)S(=O)(=O)c1ccc(NC(=S)NC(=O)C2CCCC2)cc1	none
CCCn1c(SCC(=O)NCc2ccco2)nnc1C(C)C	none
CCOC(=O)c1cc(-c2ccccc2)sc1NC(=S)Nc1cccc(C)n1	none
Fc1ccc(CSc2ncnc3sc4c(c23)CCCC4)cc1	none
CCOC(=O)N1CCC(NC(=O)c2ccc(CS(=O)(=O)c3ccc(OC)cc3)o2)CC1	none
COCCNC(=O)c1ccccc1NC(=O)c1ccccc1N(C)S(=O)(=O)c1ccccc1	VCAM1 TNFa pot 32 | VCAM1 pot confirm inactive
CN(C)c1oc(-c2ccccc2Cl)nc1C#N	VCAM1 TNFa pot 41 | VCAM1 pot confirm inactive
Cn1c(CN2CCOCC2)nnc1SCC(=O)Nc1nccs1	none
CCn1c(=O)cc(OCC(=O)NCc2ccco2)c2ccccc21	none
CCC(=O)Nc1sc2c(c1C(N)=O)CCC2	VCAM1 TNFa pot 114 | VCAM1 pot confirm inactive
O=C(CN1CCOCC1)Nc1ccc(OCc2ccccc2)cc1	none
CN(C)S(=O)(=O)N(CCN1CCOCC1)Cc1ccccc1F	VCAM1 TNFa pot 45.2 | VCAM1 pot confirm inactive
Cc1cnc(C(=O)Nc2ccc(-n3cnnn3)cc2)cn1	none
COc1ccccc1N(CC(=O)Nc1cccnc1)S(=O)(=O)c1ccccc1	none
CC(C)OC(=O)c1c(-c2ccc(C(C)C)cc2)csc1NC(=O)C1CCCO1 (stereo not given)	none
Cn1c(Cn2nnc3ccccc32)nnc1SCC(=O)c1ccc(F)cc1	none
CCOC(=O)Cc1csc(NC(=O)c2ccc(C)o2)n1	none
COc1ccc(OCC(=O)N2CC3(C)CC2CC(C)(C)C3)cc1 (stereo not given)	none
O=C(Cn1cnc2ccccc2c1=O)N1CCN(Cc2ccccc2)CC1	none
N#Cc1cnn(-c2ccccc2)c1N	none
COc1cc(CN2CCC(C(=O)NC3CCCC3)CC2)ccc1O	none
Cc1cc(C)c2c(N)c(C(=O)N3CCN(c4ncccn4)CC3)sc2n1	none
